# Measurements: publication PMC7862700, “An all-to-all approach to the identification of sequence-specific readers for epigenetic DNA modifications on cytosine”
# How the values were obtained:
# Test in all cases: DAPPL (digital affinity profiling via proximity ligation, sequencing); 10 mM Tris-HCl pH 7.5, 50 mM NaCl, 1 mM DTT, 4% glycerol, room temperature, 30 min; GST-TFs on glutathione beads, 16-mer random dsDNA library, 0.1% formaldehyde crosslink after washing; high values mean tight binding
# Details in all cases: protein: recombinant; tags: N-terminal GST; dsDNA, one strand shown
# FLI1 = target: T1, FLI1 (Homo sapiens, UniProt Q01543 1-452)
# T1 sequence: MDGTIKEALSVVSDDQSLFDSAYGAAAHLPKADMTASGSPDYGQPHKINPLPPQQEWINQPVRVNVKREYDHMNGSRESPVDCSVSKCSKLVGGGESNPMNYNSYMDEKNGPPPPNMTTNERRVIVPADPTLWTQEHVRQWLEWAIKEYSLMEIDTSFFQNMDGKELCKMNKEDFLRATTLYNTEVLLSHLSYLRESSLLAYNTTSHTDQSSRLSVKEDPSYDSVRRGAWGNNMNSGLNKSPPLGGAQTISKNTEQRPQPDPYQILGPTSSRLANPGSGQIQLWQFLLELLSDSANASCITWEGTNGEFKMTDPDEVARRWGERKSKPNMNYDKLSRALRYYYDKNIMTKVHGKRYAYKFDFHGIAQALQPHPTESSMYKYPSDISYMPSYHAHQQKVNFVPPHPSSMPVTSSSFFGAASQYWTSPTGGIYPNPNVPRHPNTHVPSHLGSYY
# Method in brief: (§1)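 Sequencing on an Illumina NextSeq500 followed washing, crosslinking with 0.1% formaldehyde, proximity ligation (BsaI/T4 ligase, 1 h, 37 °C) and PCR amplification of pools that had been incubated for 30 min at room temperature with 200 nmole of a random double-stranded 16-mer DNA library in Tris/NaCl/DTT/glycerol buffer. Each pool held DNA-barcoded human transcription factors, expressed in yeast as GST fusions and captured on glutathione beads, plus a tag-only sample. Binding signal is a hexamer's read frequency for a factor divided by its frequency in the tag-only sample.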
# ELK1 = target: T2, ELK1 (Homo sapiens, UniProt P19419 1-428)
# T2 sequence: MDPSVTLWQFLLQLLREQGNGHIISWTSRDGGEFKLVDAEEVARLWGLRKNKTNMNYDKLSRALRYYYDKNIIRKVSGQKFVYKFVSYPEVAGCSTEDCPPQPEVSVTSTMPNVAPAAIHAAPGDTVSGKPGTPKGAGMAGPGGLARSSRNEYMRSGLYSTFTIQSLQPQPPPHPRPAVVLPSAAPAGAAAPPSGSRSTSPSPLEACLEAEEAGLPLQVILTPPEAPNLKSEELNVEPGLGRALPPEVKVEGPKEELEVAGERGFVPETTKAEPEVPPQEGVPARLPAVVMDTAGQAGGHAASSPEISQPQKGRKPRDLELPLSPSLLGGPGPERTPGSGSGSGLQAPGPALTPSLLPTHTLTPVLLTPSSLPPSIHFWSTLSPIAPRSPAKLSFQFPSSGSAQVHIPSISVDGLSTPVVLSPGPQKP
# Method in brief: as §1
# GABPA = target: T3, GABPA (Homo sapiens, UniProt Q06546 1-454)
# T3 sequence: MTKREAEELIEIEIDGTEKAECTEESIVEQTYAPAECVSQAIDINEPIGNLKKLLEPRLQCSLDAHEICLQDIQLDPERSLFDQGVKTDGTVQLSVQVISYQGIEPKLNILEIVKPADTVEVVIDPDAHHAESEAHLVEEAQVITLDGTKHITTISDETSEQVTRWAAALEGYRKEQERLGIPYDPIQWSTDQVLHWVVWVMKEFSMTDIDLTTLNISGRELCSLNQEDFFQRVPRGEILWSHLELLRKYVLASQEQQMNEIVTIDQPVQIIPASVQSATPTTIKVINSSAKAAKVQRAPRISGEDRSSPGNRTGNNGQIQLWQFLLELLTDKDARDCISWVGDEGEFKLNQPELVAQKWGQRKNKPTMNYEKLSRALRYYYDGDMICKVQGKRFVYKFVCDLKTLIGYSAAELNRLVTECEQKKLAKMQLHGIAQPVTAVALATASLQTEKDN
# Method in brief: as §1
# ERG = target: T4, ERG (Homo sapiens, UniProt P11308 1-479)
# T4 sequence: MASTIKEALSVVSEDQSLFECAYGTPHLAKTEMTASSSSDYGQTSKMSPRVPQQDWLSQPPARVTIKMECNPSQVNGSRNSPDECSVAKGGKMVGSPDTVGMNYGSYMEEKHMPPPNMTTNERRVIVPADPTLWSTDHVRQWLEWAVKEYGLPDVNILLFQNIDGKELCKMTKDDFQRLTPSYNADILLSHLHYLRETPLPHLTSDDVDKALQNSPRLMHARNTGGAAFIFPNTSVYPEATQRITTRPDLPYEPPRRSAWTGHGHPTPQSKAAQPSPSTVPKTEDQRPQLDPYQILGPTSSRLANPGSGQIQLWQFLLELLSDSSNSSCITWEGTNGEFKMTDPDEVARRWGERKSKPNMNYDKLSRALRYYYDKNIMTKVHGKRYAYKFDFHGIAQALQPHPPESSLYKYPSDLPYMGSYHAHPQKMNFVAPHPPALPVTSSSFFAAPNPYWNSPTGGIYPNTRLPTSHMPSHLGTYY
# Method in brief: as §1
# ELF1 = ELF1 (Homo sapiens, UniProt P32519 1-619)
# ELF1, sequence (P32519 whole entry): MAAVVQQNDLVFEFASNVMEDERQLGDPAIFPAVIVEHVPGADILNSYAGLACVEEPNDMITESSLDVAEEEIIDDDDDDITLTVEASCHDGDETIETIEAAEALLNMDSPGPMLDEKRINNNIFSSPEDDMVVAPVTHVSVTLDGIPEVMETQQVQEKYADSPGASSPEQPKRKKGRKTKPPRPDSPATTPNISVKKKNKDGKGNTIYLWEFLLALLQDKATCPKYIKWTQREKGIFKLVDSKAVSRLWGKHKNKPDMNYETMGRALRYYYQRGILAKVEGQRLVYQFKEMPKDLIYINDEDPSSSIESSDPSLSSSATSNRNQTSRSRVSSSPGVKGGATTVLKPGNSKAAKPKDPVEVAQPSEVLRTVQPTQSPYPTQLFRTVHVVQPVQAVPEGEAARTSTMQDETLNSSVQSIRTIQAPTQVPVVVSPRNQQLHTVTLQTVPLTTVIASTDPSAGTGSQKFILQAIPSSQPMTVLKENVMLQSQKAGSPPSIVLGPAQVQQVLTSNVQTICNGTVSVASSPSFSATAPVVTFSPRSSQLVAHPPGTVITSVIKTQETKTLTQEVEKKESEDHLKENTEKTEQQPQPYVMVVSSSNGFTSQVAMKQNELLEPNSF
# Method in brief: as §1
# EHF = target: T5, EHF (Homo sapiens, UniProt Q9NZC4 1-300)
# T5 sequence: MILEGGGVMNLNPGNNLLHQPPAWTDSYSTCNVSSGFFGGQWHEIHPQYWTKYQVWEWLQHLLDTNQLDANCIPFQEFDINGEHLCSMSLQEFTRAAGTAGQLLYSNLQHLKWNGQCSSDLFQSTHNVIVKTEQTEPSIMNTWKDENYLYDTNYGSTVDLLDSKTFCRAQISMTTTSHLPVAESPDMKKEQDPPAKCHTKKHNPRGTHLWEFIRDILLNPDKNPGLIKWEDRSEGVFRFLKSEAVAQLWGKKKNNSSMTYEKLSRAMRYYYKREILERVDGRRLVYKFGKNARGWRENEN
# Method in brief: as §1
# SPI1 = SPI1 (Homo sapiens, UniProt P17947 1-270)
# Method in brief: as §1
# SPIB = SPIB (Homo sapiens, UniProt Q01892 1-262)
# SPIB, sequence (Q01892 whole entry): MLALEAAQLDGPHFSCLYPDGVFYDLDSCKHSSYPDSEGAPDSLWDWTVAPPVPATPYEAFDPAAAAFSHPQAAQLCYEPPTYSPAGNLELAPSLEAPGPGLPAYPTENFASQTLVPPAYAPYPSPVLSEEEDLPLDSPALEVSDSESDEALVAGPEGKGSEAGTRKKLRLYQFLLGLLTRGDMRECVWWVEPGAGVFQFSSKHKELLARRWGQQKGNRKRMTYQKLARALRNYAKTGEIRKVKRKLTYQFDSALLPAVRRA
# Method in brief: as §1
# ELK3 = target: T6, ELK3 (Homo sapiens, UniProt P41970 1-407)
# T6 sequence: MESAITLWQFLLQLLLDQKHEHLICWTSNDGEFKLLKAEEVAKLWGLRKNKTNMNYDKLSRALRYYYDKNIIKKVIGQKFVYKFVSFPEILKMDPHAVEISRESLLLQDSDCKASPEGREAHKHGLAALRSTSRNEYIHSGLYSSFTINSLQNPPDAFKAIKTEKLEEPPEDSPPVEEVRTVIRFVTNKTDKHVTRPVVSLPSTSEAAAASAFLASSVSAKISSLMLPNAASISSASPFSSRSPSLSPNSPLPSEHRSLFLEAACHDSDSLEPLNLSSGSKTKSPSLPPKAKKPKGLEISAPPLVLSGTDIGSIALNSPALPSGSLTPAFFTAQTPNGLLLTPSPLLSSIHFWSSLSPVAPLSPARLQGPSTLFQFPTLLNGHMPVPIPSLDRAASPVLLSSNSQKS
# Method in brief: as §1
sequence,measurement,setting,value
TTTTAC,binding signal,FLI1,"1.45 fold enrichment (6-mer frequency, TF over GST control)"
same,binding signal,ELK1,"1.27 fold enrichment (6-mer frequency, TF over GST control)"
same,binding signal,GABPA,"1.33 fold enrichment (6-mer frequency, TF over GST control)"
same,binding signal,ERG,"1.3 fold enrichment (6-mer frequency, TF over GST control)"
same,binding signal,ELF1,"1.39 fold enrichment (6-mer frequency, TF over GST control)"
same,binding signal,EHF,"1.45 fold enrichment (6-mer frequency, TF over GST control)"
same,binding signal,SPI1,"1.37 fold enrichment (6-mer frequency, TF over GST control)"
same,binding signal,SPIB,"1.4 fold enrichment (6-mer frequency, TF over GST control)"
same,binding signal,ELK3,"1.39 fold enrichment (6-mer frequency, TF over GST control)"
